# Results: PubChem BioAssay (NCI)
# This is part of a sample that, as a whole, favours compounds with a hit. Of some 83,000 tested, about 20% had one in any assay.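 Values shown are percent growth following 48 h exposure of cells in 96-well plates to a single concentration of compound; below 10 was considered active.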 Values without a mark were called inactive. Calls of active or inactive are those of the source.
# Tested on: OVCAR-5 ovarian
# Test: NCI-60 one-dose screen, 48 h (100 = growth as untreated, 0 = no growth, -100 = all killed)
# Details: 10 µM unless noted
row,Compound,growth
1,COc1ccc(S(=O)(=O)n2cc(C=O)c3ccccc32)c(OC)c1,96.1%
2,C#C[C@]1(O)CC[C@H]2[C@@H]3CC=C4c5sc(Nc6cc(Cl)ccn6)nc5CC[C@]4(C)[C@H]3CC[C@@]21C,47.5%
3,N#C/C(=C\c1ccc2ccccc2c1)C(=O)Nc1sc2c(c1C#N)CCC2,111%
4,CN1CCN(Cc2ccc(NC(=O)c3cncc(C#Cc4cnc5ccc(O[C@H]6CCOC6)nn45)c3)cc2C(F)(F)F)CC1,-62.5% (active)
5,C/C=C/C=C1\C[C@H]2CO[C@H](O2)C1=O,103%
6,O=C(NNc1nc2cc(F)cc(F)c2n2cccc12)c1ncccn1,40.5%
7,C#CCOc1ccc(/C=N/Nc2nc(-c3cc(Cl)ccc3Cl)cs2)cc1,99.5%
8,COc1ccc(-c2nc(SCC(C)C)nc(N/N=C\c3cccc([N+](=O)[O-])c3)c2C#N)cc1,71.5%
9,CNC(=O)c1cc(Oc2ccc3nc(NC(=O)c4ccc(CN5CCN(C)CC5)c(C(F)(F)F)c4)sc3c2)ccn1,80.7%
10,C#C[C@]1(O)CC[C@H]2[C@@H]3CC=C4c5sc(Nc6ccc(OC)nc6)nc5CC[C@]4(C)[C@H]3CC[C@@]21C,83.9%
11,O=C1Nc2ccc(Br)cc2/C1=N\c1nnc(-c2ccc(Cl)cc2)o1,98.7%
12,CC(C)c1nn(-c2ccccc2)c(N2CCCCC2)c1/C=N/NC(N)=S,98.7%
13,COc1cc(/C=C/C(=O)c2ccc(N3CCN(C)CC3)cc2)ccc1F,81.6%
14,CC1CCN(S(=O)(=O)c2ncsc2-c2ccccc2)CC1,94.8%
15,O=C1[C@@H]2Cc3c([nH]c4ccccc34)[C@H](c3c(Cl)cccc3Cl)N2C(=O)CN1C1CCN(Cc2ccccc2)CC1,63%
16,C#C[C@]1(O)CC[C@H]2[C@@H]3CC=C4c5sc(Nc6ccncc6)nc5CC[C@]4(C)[C@H]3CC[C@@]21C,38.6%
17,C#CCOc1ccc(/C=N/Nc2nc(-c3cc4cc(Br)cc(Br)c4oc3=O)cs2)cc1,102%
18,O=C1c2c(c3c4cccnc4[nH]c3c3ccc4ccccc4c23)C(=O)N1CCN1CCCCC1,88.6%
19,NS(=O)(=O)Oc1ccc2nc(Nc3ccc(F)c(F)c3)ccc2c1,91.6%
20,Cc1ccc(-c2csc(N/N=C/c3nc4ccccc4n3C3CC3)n2)cc1,105%
21,O=C1c2c(c3c4cc(Br)ccc4[nH]c3c3ccc4ccccc4c23)C(=O)N1CCN1CCCCC1,99.8%
22,Cc1cnc2nc(NN)[nH]n12,101%
23,O=C(NCCCCCCNC(=O)c1c2c(nc3ccccc13)-c1cccnc1SC2)c1c2c(nc3ccccc13)-c1cccnc1SC2,57.9%
24,COc1cc(/C=N/n2cnc3oc(-c4ccccc4)cc3c2=N)cc(CN2CCCC2)c1O,99%
25,C#C[C@]1(O)CC[C@H]2[C@@H]3CC=C4c5sc(Nc6cccc(Cl)n6)nc5CC[C@]4(C)[C@H]3CC[C@@]21C,22.8%
